The values that follow come from PubChem BioAssay (NCI).

Among the test systems are HCT-15 colon; HT29 colon; SNB-75 CNS; SNB-19 CNS; U251 CNS; PC-3 prostate; SK-MEL-5 melanoma; UACC-62 melanoma; LOX IMVI melanoma; SK-MEL-28 melanoma; SK-MEL-2 melanoma; EKVX NSCLC; SN12C renal; UO-31 renal; TK-10 renal; ACHN renal; CAKI-1 renal; A498 renal; CCRF-CEM leukemia; MOLT-4 leukemia.
What all share (assay): NCI-60 one-dose screen, 48 h (100 = growth as untreated, 0 = no growth, -100 = all killed)
Common to all, as to details: 10 µM unless noted

Compounds without any hit were thinned out: in the full panel of roughly 83,000, 20% have a hit.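 Assay: single dose, 48 h. Readout: percent growth (0 = no net growth; negative = cell death). Active: <10.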 Unmarked numbers belong to inactive results. The source made the active and inactive calls.

As to `O=C1CC(=O)OC(c2ccc([N+](=O)[O-])cc2)O1`, the growth in the test on HCT-15 colon was -48.8% (active); in the test on HT29 colon, -39.5% (active); in the test on SNB-75 CNS, 9.16% (active); in the test with SNB-19 CNS, 55.2%; with U251 CNS, 4.05% (active); with PC-3 prostate it was 37%. The growth is 18.4% with SK-MEL-5 melanoma; -72.2% (active) in the test on UACC-62 melanoma; -84.5% (active) in the test with LOX IMVI melanoma; -17.3% (active) in the test on SK-MEL-28 melanoma; -40.2% (active) in the test on SK-MEL-2 melanoma; 47.8% in the test with EKVX NSCLC. The growth in the test with SN12C renal was -37.6% (active); with UO-31 renal, -88.2% (active); in the test on TK-10 renal, -15.5% (active); in the test on ACHN renal it was -76.2% (active); in the test with CAKI-1 renal it was -45.7% (active); with A498 renal it was 104%. Further, the growth in the test on CCRF-CEM leukemia is 15.3%.

As to `O=C1Nc2ccccc2/C1=C\c1c(-c2ccccc2)nc2ccccn12`, the growth in the test on HCT-15 colon was 29.3%; with HT29 colon, 21.8%; in the test on SNB-75 CNS, 38.5%; in the test with SNB-19 CNS it was 55.8%; in the test with U251 CNS, 62.9%; with PC-3 prostate, 49.9%. Further, the growth in the test with SK-MEL-5 melanoma is 17.3%; with UACC-62 melanoma, 33.4%; with LOX IMVI melanoma it was 37.1%; with SK-MEL-28 melanoma, 58.6%; with SK-MEL-2 melanoma, 52.5%; with EKVX NSCLC it was 53.1%. Besides, the growth with SN12C renal was 46.1%; in the test on UO-31 renal, 48.2%; in the test on TK-10 renal, 84.4%; in the test on ACHN renal, 40.9%; in the test on CAKI-1 renal, 39.2%; in the test on A498 renal, 28.6%. The growth is 37.9% in the test with CCRF-CEM leukemia and 9.8% (active) in the test with MOLT-4 leukemia.

Turning to `O=C(NO)c1ccc(-n2nc(-c3ccccc3)c3ccccc32)cc1`, the growth in the test with HCT-15 colon was 18.5%; with HT29 colon, 41.7%; with SNB-75 CNS it was 12.1%; in the test with SNB-19 CNS it was 47.4%; in the test with U251 CNS, 34.4%; in the test on PC-3 prostate, 46.7%. Further, the growth in the test on SK-MEL-5 melanoma is 57.6%; in the test on UACC-62 melanoma, 34.5%; in the test with LOX IMVI melanoma, 24.8%; in the test on SK-MEL-28 melanoma, 72.5%; with SK-MEL-2 melanoma, 90.9%; in the test on EKVX NSCLC, 42.3%. The growth in the test on SN12C renal was 32.9%; in the test with UO-31 renal it was 34.6%; with TK-10 renal it was 31.5%; with ACHN renal, 26.9%; in the test with CAKI-1 renal, 45.6%; in the test on A498 renal, 58.8%. Also, the growth in the test on CCRF-CEM leukemia was 12.9%; with MOLT-4 leukemia, 26.9%.

Consider `COc1cc(/C=C2\COc3ccc(-c4ccccc4)cc3C2=O)cc(OC)c1`, for which the growth in the test on HCT-15 colon was 61.3%; in the test with HT29 colon it was 60.7%; in the test with SNB-75 CNS, 51.8%; in the test with SNB-19 CNS, 98.9%; with U251 CNS it was 75.8%; with PC-3 prostate, 57.9%. In addition, the growth in the test with SK-MEL-5 melanoma was 86.3%; in the test on UACC-62 melanoma it was 75.9%; in the test with LOX IMVI melanoma, 71.9%; in the test with SK-MEL-28 melanoma it was 97.7%; with SK-MEL-2 melanoma it was 83.9%; in the test on EKVX NSCLC it was 102%. For the same molecule, the growth in the test on SN12C renal was 80.5%; in the test on UO-31 renal it was 77.1%; in the test with TK-10 renal it was 103%; in the test on ACHN renal it was 88.7%; with CAKI-1 renal, 71.6%; with A498 renal it was 95.5%. For the same molecule, the figures for the growth in the test with CCRF-CEM leukemia and with MOLT-4 leukemia were 20.3% and 30.7%, respectively.

Take `CNCCOc1nc2c3cnccc3cc(-c3cc(OC)c(OC)c(OC)c3)c2c2ccncc12`: the growth with HCT-15 colon is -6.39% (active); in the test on HT29 colon, -39.9% (active); with SNB-75 CNS it was -64.6% (active); with SNB-19 CNS it was -8.3% (active); with U251 CNS, -17.1% (active); in the test with PC-3 prostate, -13.4% (active). The growth with SK-MEL-5 melanoma was -97.7% (active); with UACC-62 melanoma it was -62.1% (active); with LOX IMVI melanoma, -46.8% (active); in the test with SK-MEL-28 melanoma, -71.6% (active); with SK-MEL-2 melanoma it was -77.5% (active); in the test on EKVX NSCLC, -45.9% (active). In addition, the growth in the test with SN12C renal is -36.9% (active); with UO-31 renal, -42.7% (active); in the test on TK-10 renal, -34.2% (active); with ACHN renal, -73.8% (active); with CAKI-1 renal it was -31% (active); in the test on A498 renal, -87.2% (active). The results for the growth in the test with CCRF-CEM leukemia and with MOLT-4 leukemia were -13.1% (active) and -15.1% (active), respectively.

As to `N#C/C(=C\c1ccccn1)c1nc2cc(Cl)ccc2s1`, the growth is 63.5% with HCT-15 colon; 86.4% in the test on HT29 colon; 8.52% (active) in the test with SNB-75 CNS; 85.9% with SNB-19 CNS; 73.8% in the test with U251 CNS; 44.1% in the test on PC-3 prostate. The growth is 83.7% in the test on SK-MEL-5 melanoma; 68.1% in the test on UACC-62 melanoma; 72.7% with LOX IMVI melanoma; 101% with SK-MEL-28 melanoma; 95.9% in the test on SK-MEL-2 melanoma; 56% with EKVX NSCLC. Besides, the growth in the test with SN12C renal is 64.7%; with UO-31 renal, 44.3%; with TK-10 renal, 119%; with ACHN renal it was 75.8%; with CAKI-1 renal, 66.5%; with A498 renal, 64.6%. Also, the growth with CCRF-CEM leukemia is 63.9%; in the test on MOLT-4 leukemia it was 75.6%.

With `COc1ccc(C(=O)c2cc(OC)c(OC)c(OC)c2)cc1O`, the growth in the test with HCT-15 colon was 3.56% (active); in the test on HT29 colon it was 14.7%; with SNB-75 CNS, -0.83% (active); in the test on SNB-19 CNS, 28.5%; in the test on U251 CNS it was 20.5%; with PC-3 prostate, 20.4%. In addition, the growth was -59.7% (active) in the test on SK-MEL-5 melanoma; 45.2% in the test with UACC-62 melanoma; 15.4% in the test on LOX IMVI melanoma; 57.6% in the test on SK-MEL-28 melanoma; 59.6% in the test with SK-MEL-2 melanoma; 43.8% in the test with EKVX NSCLC. In addition, the growth in the test on SN12C renal is 15.2%; in the test with UO-31 renal, 32.7%; with TK-10 renal it was 65.3%; in the test on ACHN renal, 25.6%; with CAKI-1 renal, 37.2%; in the test with A498 renal, 75%. Moreover, the growth with CCRF-CEM leukemia was 5.92% (active); in the test with MOLT-4 leukemia, 15.4%.

As to `O=C(CNCCN1CCOCC1)N1c2cccc3cccc(c23)N(C(=O)CNCCN2CCOCC2)C1c1cn(-c2ccccc2)nc1-c1cccc([N+](=O)[O-])c1`, the growth was 43.6% with HCT-15 colon; 7.37% (active) in the test on HT29 colon; 57.9% in the test on SNB-75 CNS; 77.1% in the test on SNB-19 CNS; 55.2% in the test with U251 CNS; 62.4% in the test on PC-3 prostate. For the same molecule, the growth in the test on SK-MEL-5 melanoma was 57.7%; in the test on UACC-62 melanoma, 94.8%; in the test with LOX IMVI melanoma, 53.9%; in the test with SK-MEL-28 melanoma, 64%; with SK-MEL-2 melanoma, 96.5%; with EKVX NSCLC it was 84.6%. For the same molecule, the growth in the test with SN12C renal is 79.4%; with UO-31 renal, 65.1%; in the test with TK-10 renal, 108%; with ACHN renal, 88.7%; in the test on CAKI-1 renal it was 66%; with A498 renal, 84.5%. Further, the growth is 17.5% in the test on CCRF-CEM leukemia and 48.5% with MOLT-4 leukemia.
